Test results taken from PubChem BioAssay AID641 (Vanderbilt High Throughput Screening Facility, 2007).
Screen size: about 58,000 compounds; about 3,400 (5.9%) were called active. Shown is part of a subset that was picked to be rich in actives. A number with no mark means an inactive call.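 Rule for the calls: active = luminescence count or its row- and column-corrected plate score outside the 99.7% band of the plate's sample wells, on either side; inactive = the rest.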

The compounds below were run against D(1A) dopamine receptor (Homo sapiens) (UniProt P21728) (assay: D1 CRE-luciferase signal change, two-sided – cell-based, HEK293 D1, dopamine EC30, D1 allosteric modulator project, primary screen (AID 641)). Details: dopamine EC30 potentiation, at 10 µM, actives deviate in either direction.
Chain of D(1A) dopamine receptor (Homo sapiens) (P21728 whole entry, looked up): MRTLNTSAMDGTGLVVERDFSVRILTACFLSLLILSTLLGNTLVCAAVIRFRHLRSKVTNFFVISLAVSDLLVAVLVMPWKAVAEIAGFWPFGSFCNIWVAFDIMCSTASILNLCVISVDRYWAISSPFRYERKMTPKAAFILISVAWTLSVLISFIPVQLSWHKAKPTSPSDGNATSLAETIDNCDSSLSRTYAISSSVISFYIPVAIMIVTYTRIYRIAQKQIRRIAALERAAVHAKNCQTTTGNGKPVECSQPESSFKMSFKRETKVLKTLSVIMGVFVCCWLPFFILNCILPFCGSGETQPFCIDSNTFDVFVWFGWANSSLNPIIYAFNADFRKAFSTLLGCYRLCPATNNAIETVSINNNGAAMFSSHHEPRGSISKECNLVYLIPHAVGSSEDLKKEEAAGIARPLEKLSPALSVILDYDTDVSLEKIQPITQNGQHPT

In order of rising B-score:
1. CN(C)c1cc(N)c2ccccc2n1 (tested in a mixture with another compound)  -2.66
2. Cc1ccc(C(c2sc3nc(C)nn3c2O)N2CCN(c3ccc(F)cc3)CC2)cc1 (stereo not given)  -1.2
3. CCn1c(SCCC(C)C)nnc1-c1c[nH]c2ccccc12  -1.04
4. CCOC(=O)c1[nH]c2c(c1C)C(=O)CC(c1ccc(N(C)C)cc1)C2 (stereo not given)  -1.04
5. O=C(COc1ccc2c3c(c(=O)oc2c1)CCC3)NC1CCCCC1  -1.02
6. COCCNC(=O)Cn1cc2c(n1)CCCCC2  -0.978
7. COCCNCCOCCOc1cccc(OC)c1  -0.824
8. NC(=O)c1ccccc1NC(=O)c1ccccc1F  -0.754
9. COc1ccc(CNC(=O)c2cc3c(=O)n4ccccc4nc3n(CC3CCCO3)c2=N)cc1 (stereo not given)  -0.73
10. Cc1ccc2nc3n(c(=O)c2c1)CCC3  -0.684
11. CCOC(=O)Cc1c(C)nc2c(C#N)c(C)nn2c1C  -0.671
12. O=[n+]1c2c(n([O-])c3cc(Br)ccc31)CCC2  -0.651
13. COc1cc2cc(CN(CCN3CCCC3)C(=O)Nc3ccccc3Cl)c(=O)[nH]c2cc1OC  -0.557
14. O=C(c1cccs1)N1CCN(Cc2ccc3c(c2)OCO3)CC1  -0.554
15. O=C(O)CSCc1nc2ccccc2s1  -0.539
16. c1ccc(-n2ncc3c2ncn2c(CSc4nc5ccccc5s4)nnc32)cc1  -0.538
17. Cc1ccc(-n2ncc3c(=O)[nH]cnc32)c(C)c1  -0.523
18. C=CCSc1nc2ccccc2[nH]1  -0.468
19. N#CC1=C(N)Oc2cc(O)ccc2C1C1CCCCC1 (stereo not given)  -0.438
20. CCOC(=O)c1cnc2sccn2c1=O  -0.341
21. CCOC(=O)C1CCN(C(=O)Nc2ccc(Cl)cc2)CC1  -0.339
22. Cn1c(-c2ccc(F)cc2)cnc1SCC(=O)NCc1ccco1  -0.294
23. COc1ccc(C(=O)c2oc3ccc(Br)cc3c2NC(C)=O)cc1  -0.206
24. O=C(Nc1c(C(=O)N2CCCCC2)cnn1-c1ccccc1)c1ccco1  -0.19
25. Cn1cccc1C(=O)NC(=O)COC(=O)Cc1coc2ccc3ccccc3c12  -0.19
26. CC1Cc2ccccc2N1C(=O)Cn1cnc2ccccc2c1=O (stereo not given)  -0.115
27. CCc1nnc(NC(=O)CSc2nnc(-c3ccncc3)n2Cc2ccccc2)s1  -0.0482
28. O=C(CN1CCN(c2nc(-c3ccccc3)cs2)CC1)NCc1ccc2c(c1)OCO2  -0.0459
29. O=C(O)CCCC(=O)Nc1ccccc1-n1ccnc1  -0.0259
30. COc1ccc(-n2nnc3c(=O)n(CC(=O)N4CCC(Cc5ccccc5)CC4)cnc32)cc1  -0.0249
31. CC(=O)Nc1ccc(S(=O)(=O)N2CCSCC2)cc1  -0.0119
32. Cc1cccc(OCc2nnc(SCC(=O)N3CCN(C(=O)c4ccco4)CC3)n2C)c1C  -0.00929
33. CCn1c(SCC(=O)Nc2nc3ccc(OC)cc3s2)nnc1-c1ccoc1C  -0.00542
34. CC1=C(C(N)=O)C(c2ccc3c(c2)OCO3)n2nc(-c3cccc(C)c3)nc2N1 (stereo not given)  0.00602
35. CCOc1cc(C(=S)N2CCOCC2)ccc1O  0.0105
36. COc1ccc(C2CC(=O)C=C(NCC3CCCO3)C2)cc1 (stereo not given)  0.013
37. O=C(NCc1ccccn1)c1cc2ccccc2oc1=O  0.0147
38. COC(=O)C1C(=O)c2c([nH]c(C(=O)OCCSC)c2C)CC1C (stereo not given)  0.0229
39. Cn1c(SCC(=O)Nc2cccc(O)c2)nnc1-c1ccc(S(=O)(=O)N2CCOCC2)cc1  0.0252
40. COCCN(CC(=O)Nc1ccccc1C)S(=O)(=O)c1ccc(S(=O)(=O)N2CCCC2)cc1  0.0335
41. CC(C)(C)Oc1ncc(Br)c(OC(C)(C)C)n1  0.0357
42. COc1cccc(N2C(=O)C3CCCN3C2c2ccc(F)cc2)c1 (stereo not given)  0.0389
43. COC(=O)Cc1cc(=O)n(-c2nc3ccccc3s2)[nH]1  0.0542
44. O=C(CN1C2CCC1CC(NC(=O)C1CC1)C2)NCc1ccccc1 (stereo not given)  0.0586
45. COCCNC(=O)C(c1ccc(C)o1)N(Cc1ccccc1)C(=O)Cn1nnc2ccccc21 (stereo not given)  0.0616
46. Cc1nc2sc(C(c3ccco3)N3CCOCC3)c(O)n2n1 (stereo not given)  0.108
47. O=C(CSc1nnc(-c2cccs2)n1-c1ccccc1)NCc1ccco1  0.124
48. CN(C)CCCNc1c2c(c(C#N)c3nc4ccccc4n13)CCC2  0.142
49. CCC(Sc1nncn1C)C(=O)Nc1nnc(-c2ccc(Cl)cc2)s1 (stereo not given)  0.176
50. O=C(CCN1C(=O)c2ccccc2C1=O)Nc1ccncc1  0.176
51. CCOC(=O)C(C)Oc1cccc2c(=O)n(CC(=O)N3CCc4ccccc43)ccc12 (stereo not given)  0.245
52. COc1ccccc1NC(=O)C1=C(C)NC2=C(C(=O)CCC2)C1c1ccc(C)o1 (stereo not given)  0.26
53. Cc1c(CN2CCC(C)CC2)c(=O)n(-c2ccccc2)n1C  0.319
54. CCCCn1nc(C(=O)N2CCc3ccccc32)c2ccccc2c1=O  0.35
55. COc1ccc(S(=O)(=O)N(CCCN2CCCC2=O)Cc2cc3c(C)ccc(C)c3[nH]c2=O)cc1  0.354
56. COC(=O)C1=C(C)NC(=O)NC1/C=C/c1ccccc1 (stereo not given)  0.394
57. O=C(Cn1[nH]c(=O)c2ccccc2c1=O)Nc1cccc(-c2nnc3n2CCCCC3)c1  0.394
58. Cn1c2ccccc2c2c(C(=O)N3CCN(c4ccc(F)cc4)CC3)cn(C3CCCC3)c(=O)c21  0.395
59. Cc1cc(N2CCN(Cc3ccc4c(c3)OCO4)CC2)n2ncnc2n1  0.443
60. COc1ccc(-c2nn(-c3ccccc3)cc2C(=O)Nc2nc(CC(C)=O)ns2)cc1  0.451
61. CC(C)OC(=O)CN1C(=O)c2ccccc2C1=O  0.49
62. COc1ccc(OC)c(S(=O)(=O)Nc2ccccc2F)c1  0.662
63. c1ccc(-c2[nH]ncc2-c2nc3ccccc3[nH]2)cc1  0.738
64. Cc1ccc(-n2ncc3c2ncn2nc(-c4ccco4)nc32)c(C)c1  0.753
65. Cc1cccn2c(=O)c3cc(C(=O)NCc4ccccn4)n(C)c3nc12  0.762
66. CNC(=O)CSc1nnc(CCc2ccccc2)n1-c1ccccc1  0.762
67. CCCC(=O)C1=C(N(C)c2ccccc2)CC(C)(C)C(C(=O)OC)C1=O (stereo not given)  0.78
68. Cc1cccc(NC(=O)COc2ccc(Br)cc2C)n1  0.787
69. CCn1c(SCC(=O)Nc2ccccc2F)nc2c(c1=O)SC(C)C2 (stereo not given)  0.8
70. Cc1cc(C(=O)O)c(S(C)(=O)=O)s1  0.833
71. CC(C)Nc1nc(N(c2ccccc2)c2ccccc2)nc(-n2ccnc2)n1  0.848
72. CCOC(=O)c1sc(NC(=O)C(CC)Sc2nccn2C)nc1C (stereo not given)  0.947
73. O=C(C1CCCO1)N(Cc1ccccc1)c1ccccc1 (stereo not given)  0.947
74. CCCCn1c(CN2CCN(CCO)CC2)nc2ccccc21  1.03
75. Cc1ccc(-c2csc3nnc(SCC(=O)NCc4ccco4)n23)cc1  1.29
76. CCC(=O)c1cc2c(cc1NC(=O)c1cccs1)OCCO2  1.41
77. Cc1cc(C)nc(SCc2ccccc2C#N)n1  1.42
78. CCn1c(SCC(=O)Nc2ccc3c(c2)OCCO3)nc2c(c1=O)SC(C)C2 (stereo not given)  2
79. O=C(CSC1=NCCS1)Nc1nc(-c2ccccc2)cs1  2.09
80. CCSC(C)CC1C/C(=N/O)c2c(C)noc2C1 (stereo not given)  3.09
81. COC(=O)c1cc(OC)c(OC)cc1NC(=O)C1CCCO1 (stereo not given)  3.46

In the case of CN1CCN(CC(O)COCc2ccc3c(c2)OCO3)CC1 (stereo not given), the B-score was 3.63 (active).
For O=C(NCc1ccccn1)c1ccc2nc(-c3ccco3)c(-c3ccco3)nc2c1, the B-score was 7.64 (active).
CCCn1c(=NC(C)=O)c(C(=O)OCC)cc2c(=O)n3ccccc3nc21 was tested, and the B-score was 4.16 (active).
For Cc1ccc(-c2nn(-c3ccccc3)cc2CN(Cc2ccccc2)C(=O)CCC(=O)O)o1, the B-score was 13.6 (active).
For c1ccc(-c2nnc3n2NC(c2ccc4c(c2)OCO4)S3)cc1 (stereo not given), the B-score was 7.49 (active).
With O=C(CSc1nnc2scc(-c3ccc(F)cc3)n12)NCc1ccco1 the B-score was 6.74 (active).
N#Cc1c2c(c(N3CCN(CCO)CC3)n3c1nc1ccccc13)CCCC2 was tested, and the B-score was 4.34 (active).
With COC(=O)C1=C(C)NC2=C(C(=O)c3ccccc32)C1c1ccc(-c2ccc(C(=O)O)cc2)o1 (stereo not given) the B-score was 6.14 (active).
For O=c1c2c(nc3n1CCCCC3)sc1c(O)cccc12, the B-score was -6.41 (active).
For CCCOC(=O)c1[nH]c2c(c1C)C(=O)CC(c1cc(OC)c(OC)c(OC)c1)C2 (stereo not given), the B-score was -3.89 (active).
With Cc1ccc(-n2ncc3c(N4CCN(c5ccc(F)cc5)CC4)ncnc32)c(C)c1 the B-score was -2.95 (active).
In the case of Cc1ccc(C(c2sc3nc(C)nn3c2O)N2CCN(c3ccccc3)CC2)cc1 (stereo not given), the B-score was -3.44 (active).
CCC(=O)NC(=Nc1nc2ccccc2s1)NC(=O)CC was tested, and the B-score was 11.5 (active).
CC(=O)c1c(C)c[nH]c1C was tested, and the B-score was -3.34 (active).
For COC(=O)Nc1ncc(CN2C(=O)c3ccccc3C2=O)s1, the B-score was 3.19 (active).
With CCn1nc(C(=O)OCC(=O)N2c3ccccc3CC2C)c2ccccc2c1=O (stereo not given) the B-score was 4.38 (active).
In the case of N#Cc1nc(N)nc(N(c2ccccc2)c2ccccc2)n1, the B-score was 4.55 (active).
For c1ccc2[nH]c(-c3nc4ccccc4[nH]3)nc2c1, the B-score was -2.93 (active).
In the case of CCCCSc1nc2c(c(=O)n1CC)SC(C)C2 (stereo not given), the B-score was 9.06 (active).
